Laboratory results from PubChem BioAssay AID1566 (Sanford-Burnham Center for Chemical Genomics, 2009).
Several values for one entry are separate records, joined by “and”; a condition that tells them apart may be missing. Equal values may be shown once. Hit rate of the full screen: of about 290,000 compounds, about 1,800 (0.62%) were called active. Rule as the data show it: active = inhibition above about 50%; inactive = the rest. The list comes from a sample in which actives are over-represented; it also holds similar structures and randomly drawn compounds.

Test: NOD2 signaling inhibitors, cell-based, luminescence, uHTS, HEK293 (AID 1566)
Conditions: HEK293 NOD2/NF-kB luciferase reporter, at 4 µM, hits give high values

inhibition, active:
O=C(CSc1nc2ccccc2s1)N/N=C/c1ccccc1C(=O)O 56.5%
Cc1ccc2nc(NC(=O)CCCC(=O)O)sc2c1 54.8%
Cc1ccc(NC(=S)N2CCC(NC(=O)c3ccccc3)CC2)cc1 93%
CCN(CC)C(=O)c1ccc2c(=O)n(Cc3cccc(Br)c3)c(=S)[nH]c2c1 58.7%
Cc1nn(-c2ccc(NC(=O)c3ccncc3)cc2)c(C)c1Cl 50%
O=C(O)c1ccccc1C(=O)c1ccc(-c2ccccc2)cc1 64.3%
CC(C)(C)c1ccc(C(=O)Nc2ccc(CC(=O)O)cc2)o1 71.6%
CCCc1ccc(-c2ccc(/C=C/C(=O)O)cc2)nc1 78.4%
Oc1ccc(N=Nc2ccc3c(c2)OCO3)c2ccccc12 81.2%
CCCc1nnc(NC(=O)CCC(=O)N2CCN(Cc3ccc(Cl)cc3)CC2)s1 53.2%
CCN(CC)c1ccc(/C=N/NC(=O)CNC(=O)C2COc3ccccc3O2)c(O)c1 (stereo not drawn) 69.1%
O=C(O)CSc1cc(NS(=O)(=O)c2ccc(Br)cc2)c2ccccc2c1O 57.2%
C[C@H]1O[C@@H](O[C@H]2[C@@H](O)C[C@H](O[C@H]3[C@@H](O)C[C@H](O[C@H]4CC[C@@]5(C)[C@H](CC[C@@H]6[C@@H]5C[C@@H](O)[C@]5(C)[C@@H](C7=CC(=O)OC7)CC[C@]65O)C4)O[C@@H]3C)O[C@@H]2C)C[C@H](O)[C@@H]1O 77.7%

inhibition, inactive:
CC1(C)Cc2c(sc(NC(=O)c3ccccc3)c2C(=O)O)CO1 -27.1%
CCc1nnc(NC(=O)CSc2nc(C)cc(C)c2C#N)s1 -111%
CCOC(=O)C1CCCN(S(=O)(=O)c2ccc(OC)c3ccccc23)C1 (stereo not drawn) 8.9%
C=CCOc1ccc(/C=C2\C(=N)N3N=C(S(=O)(=O)CC)SC3=NC2=O)cc1OC 28.5%
CSc1ccc(C2N=C(c3ccccc3)NO2)cc1 (stereo not drawn) -83.4%
CC(C)[C@H](NC(=O)OC(C)(C)C)C(=O)N/N=C/c1cccc2nccnc12 10.5%
Cc1ccc2c(C)c(C(=O)Nc3c(C)n(C)n(-c4ccccc4)c3=O)oc2c1C 22.4%
COCCn1c(C)cc(C(=O)COc2cccnc2[N+](=O)[O-])c1C 4.6%
CCOC(=O)c1sc2ccccc2c1OC(=O)c1ccccc1OC 22.4%
O=c1cc(O)nc(SCc2ccccc2)n1-c1ccccc1 13.3% and 9.4%
CCCCC(CC)CNC(=O)c1cc2ccccc2c(=O)o1 (stereo not drawn) 9.7%
COc1cc(C(=O)Nc2sc3c(c2C(=O)O)CCC3)cc(OC)c1OC 23.1%
Fc1ccccc1NC(=S)NNc1ncc(C(F)(F)F)cc1Cl 13.7%
Cc1cc(/C=C2/C(=O)NN(c3ccccc3)C2=O)c(C)n1-c1cccc(O)c1 -42.2%
COc1ccc(/C=N/OCC(=O)Nc2nc3ccccc3s2)cc1OC -1.1%
CC(=O)Nc1ccc(S(=O)(=O)Nc2ccc3ccccc3n2)cc1 10.8%
CN=c1scc(-c2ccccc2F)n1/N=C/c1ccc(O)c(O)c1O 18.1%
O=C(NCCc1ccc(C(F)(F)F)cc1)C1CCC(=O)N(CCc2cccc(F)c2)C1 (stereo not drawn) -4.6%
Cc1c(NP(=O)(Oc2ccccc2F)Oc2ccccc2F)c(=O)n(-c2ccccc2)n1C 7.9%
Cc1nnsc1C(=O)NC1CCCc2c1cnn2-c1ccc(F)cc1F (stereo not drawn) 49.3%
O=C(CCC(=O)N1CCc2ccccc21)Nc1ccccc1 12.5%
COc1ccc(C2NC(=S)NC(C)=C2C(=O)c2ccccc2)cc1OC (stereo not drawn) 3.4%
O=C(Nc1nnc(C2CC2)s1)c1ccc(Cl)c(S(=O)(=O)N2CCc3ccccc3C2)c1 41.6%
CCCCn1c(-c2nn(C)c(C)c2Cl)n[nH]c1=S 19.7%
COc1ccc(C(C)(C)C)cc1S(=O)(=O)n1ccnc1C 9%
COc1ccc(OC)c(S(=O)(=O)N/N=C\c2ccc3c(c2)OCO3)c1 -26.9%
Cc1nc(N2CCN(c3ccccn3)CC2)c2c(C)c(C(=O)Nc3ccc(F)cc3Cl)sc2n1 33.8%
CCCC(=O)NC(c1ccc(C(C)C)cc1)c1ccc2cccnc2c1O (stereo not drawn) 21.9%
O=C(Nc1ccccc1)C1COc2ccccc2O1 (stereo not drawn) -18.8%
Cc1ccc(NC(=O)Nc2ccc3c(c2)CCC3)cc1C -15.3%
COc1ccc(/C=N/n2c(C)nc3ccccc3c2=O)cc1 -11.4%
Nc1nonc1C(=O)N/N=C/c1ccc(-c2cccc([N+](=O)[O-])c2)o1 19.7%
CCCCCCCCCc1nc2sc3c(c2c(=O)n1NC(=O)c1ccccc1[N+](=O)[O-])CC(C)(C)OC3 12.2%
CSc1ccc(C(=O)C2CCCN(C(=O)CCc3cnn(C)c3)C2)cc1 (stereo not drawn) 11%
CC1=CC(=C2C(=O)c3ccccc3C2=O)C=C(C)N1C -61.9%
COCCCN=C1NN=C(c2cc(C)n(Cc3ccco3)c2C)CS1 -60.2%
CCN(CC)S(=O)(=O)c1cccc(C(=O)N[C@@H](C)c2nc3ccccc3[nH]2)c1 11.7%
Cc1cc(C(=O)COc2ccc3ccc(=O)oc3c2)c(C)n1Cc1cccs1 -4.5%
COc1cc(C(=O)Nc2scc(-c3ccccc3)c2C(=O)O)cc(OC)c1OC 13.6%
CCC(C)(C)NC(=O)C1CC(=O)N(CCc2ccc(F)cc2)C1 (stereo not drawn) 12.1%
CSc1ccccc1-c1nnc(-c2ccc(Cl)c(Cl)c2)o1 -48.1%
CC(C)(C)NC(=O)CSc1nc2scc(-c3ccccc3)c2c(=O)[nH]1 25.9%
Cc1c(/C=N/NC(=O)c2ccc(O)cc2)c2ccccn2c1C(=O)c1ccc(F)cc1 7%
Clc1cccc(Cl)c1C[n+]1ccc2ccccc2c1 18.8%
COc1cc(SC)ccc1C(=O)Nc1nc(C)cc(C)n1 10.5%
CCOC(=O)c1c(C)n(C)c2ccc(OCC(O)CN3CCN(C)CC3)cc12 (stereo not drawn) -0.5%
CCOC(=O)N/N=C/c1c(C)nn(-c2ccccc2Cl)c1Cl -45.5%
CC(=O)Nc1cccc2c1C(=O)N(c1cccc(OC(C)=O)c1)C2=O 17.8%
Cc1nn(-c2ccccc2)c(=O)c2ccccc12 -1.4%
Cc1csc(Nc2ccccc2C(F)(F)F)n1 -3.5%
O=C(N/N=C/c1cccc(O)c1)c1ccc(COc2ccc3c(c2)CCC3)o1 -30.7%
COCCn1c(C)cc(C2=NNC(=NC(C)(C)C)SC2)c1C 4.6%
Cc1cccc(C(=O)c2cnc3ccccc3c2-c2ccccc2)c1 1.1%
CCc1cc(=O)oc2cc(C)cc(OCC(=O)C(C)(C)C)c12 8.9%
Cc1cccc(Oc2ccc(NC(=O)c3ccccc3C(=O)O)cc2)c1C 8.6%
CCCCCC(=O)N/N=C/c1ccc([N+](=O)[O-])o1 28.5%
CC(=O)N1N=C(c2ccco2)CC1c1cccs1 (stereo not drawn) -8.2%
Cc1ccccc1S(=O)(=O)Cc1ccc(C(=O)N2CCN(c3ccccc3F)CC2)o1 10.3%
C=CCn1c(SCC(=O)Nc2ccc(-c3nc4ccc(C)cc4s3)cc2)nnc1-c1ccccc1 -69.8%
C=CCNC(=O)NC(=O)Cn1c(=O)c2c(ncn2CC)n(Cc2ccccc2)c1=O 17.8%
Nc1nc(Nc2cccc(Cl)c2)nc(NCCO)c1[N+](=O)[O-] 15.3%
Cc1cc(=O)[nH]c2ccc(S(=O)(=O)Nc3ccccc3)cc12 4.4%
COc1ccc(-c2noc(-c3ccoc3C)n2)cc1 -47.8%
CC(C)CN1CCN(CCCc2ccccc2)C(CCO)C1 (stereo not drawn) -35.5%
COCc1cc(Sc2ccc(OC)cc2)nc(-c2ccccc2)n1 18.2%
O=C(O)c1cccc(Cn2c(Cl)c(/C=N/Nc3ccccc3)sc2=O)c1 14.5%
CN1C(=O)/C(=C/c2ccccc2F)Sc2ccc(C(=O)NCC3CCCO3)cc21 (stereo not drawn) 17%
Cc1ccc(S(=O)(=O)NCc2ccc(C(=O)N3CCN(c4ccccc4)CC3)cc2)cc1 12.6%
CN1/C(=C\C=C(/C#N)C(=O)Nc2ccccc2F)C(C)(C)c2ccccc21 23.2%
O=C(Nc1ccc(N2CCCC2)cc1)c1cc(Br)ccc1Cl -11.7%
NC(=O)c1cc([N+](=O)[O-])ccc1NCCN1C(=O)c2ccc(C(=O)O)cc2C1=O 17.5%
Cc1ccc(-c2nc3n(n2)Cc2ccccc2-3)cc1 -79.2%
Cc1ccc(NC(=O)C2=NNC(=O)CC2)cc1F -17.2%
CC(Oc1ccccc1)C(=O)NC1=NCCS1 (stereo not drawn) -34.9%
COc1ccc(-c2nsc3c(N4CCCC4)ncnc23)cc1 -61.9%
O=C(Cc1c(Cl)cccc1Cl)Nc1ccncc1Cl 13.2%
COc1ccc(OC)c(Cc2nnc(CCC(=O)NCc3nc4ccccc4s3)o2)c1 5.2%
CCOC(=O)C1CCN(C(=O)COC(=O)c2ccc(Br)o2)CC1 20.2%
COc1ccc(S(=O)(=O)N2CCCCCC2)cc1C(=O)OCc1c(C)noc1C 0.3%
COc1ccc(CNc2ncnc3c2[nH]c2ccccc23)cc1 23.3%
